The values below come from PubChem BioAssay (EPA / NIEHS).

What all share (settings): mRNA level, 48 h; actives raise or lower the signal
Read-out in test [1]: matrix metalloproteinase-3 (MMP3), MMP3 (gene 4314)
In words: LTEA_HepaRG_MMP3: Life Technologies and Expression Analysis (LTEA) Assay for matrix metalloproteinase-3 (MMP3) using HepaRG (AID 2283519). The essentials:
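HepaRG, human; 48 h dosing, 8 conc. (max 100 uM, half-log), duplicate, 0.5% DMSO. Readout: MMP3 transcript by Fluidigm TaqMan qRT-PCR, ACTB/GAPDH/POLR2A-normalised. Gain or loss fitted vs DMSO.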

Read-out in test [2]: Paternally Expressed 10 (PEG10), PEG10 (gene 23089)
In words: LTEA_HepaRG_PEG10: Life Technologies and Expression Analysis (LTEA) Assay for Paternally Expressed 10 (PEG10) using HepaRG (AID 2283520). The essentials: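 Differentiated HepaRG cells exposed 48 h in serum-free induction medium to eight half-log concentrations topping at 100 uM, 0.5% DMSO, in duplicate. PEG10 mRNA quantified by TaqMan qRT-PCR, normalized to ACTB, GAPDH and POLR2A; bidirectional fit versus DMSO.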

Read-out in test [3]: Nuclear factor NF-kappa-B p105 subunit (Homo sapiens) (UniProt P19838)
In words: LTEA_HepaRG_NFKB1: Life Technologies and Expression Analysis (LTEA) Assay for Nuclear Factor Kappa B Subunit 1 (NFKB1) using HepaRG (AID 2283521). The essentials: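 Human HepaRG cells receive eight half-log concentrations, highest 100 uM, for 48 h. NFKB1 expression is then quantified by qRT-PCR and analysed for up- or down-regulation relative to 0.5% DMSO vehicle.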

Read-out in test [4]: Protein phosphatase 2A (PPP2R4), PTPA (gene 5524)
Kind of test: LTEA_HepaRG_PPP2R4: Life Technologies and Expression Analysis (LTEA) Assay for Protein phosphatase 2A (PPP2R4) using HepaRG (AID 2283522). In a few lines:
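Differentiated human HepaRG cells in serum-free induction medium were exposed 48 h to 8 concentrations (top 100 µM, half-log steps, duplicate) in 0.5% DMSO. PPP2R4 mRNA was measured by TaqMan qRT-PCR, normalised to ACTB, GAPDH and POLR2A, and fitted bidirectionally versus DMSO.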

Read-out in test [5]: Phosphatase and tensin (PTEN), PTEN (gene 5728)
In words: LTEA_HepaRG_PTEN: Life Technologies and Expression Analysis (LTEA) Assay for Phosphatase and tensin (PTEN) using HepaRG (AID 2283523). The essentials: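 Read-out is PTEN transcript level by multiplexed TaqMan qRT-PCR after 48 h chemical treatment of human HepaRG cultures in serum-free induction medium. Concentrations spanned 100 uM downward in half-log steps, 0.5% DMSO throughout; activity fitted in both directions against vehicle.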

Read-out in test [6]: Pyruvate Dehydrogenase Kinase 4 (PDK4), PDK4 (gene 5166)
In words: LTEA_HepaRG_PDK4: Life Technologies and Expression Analysis (LTEA) Assay for Pyruvate Dehydrogenase Kinase 4 (PDK4) using HepaRG (AID 2283525). The essentials: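 In this multiplexed human HepaRG expression assay, cells are treated 48 h with test chemicals across an eight-point range starting at 100 uM. PDK4 mRNA changes, normalized to ACTB/GAPDH/POLR2A, are fitted in both directions relative to vehicle.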

Read-out in test [7]: NAD(P)H dehydrogenase [quinone] 1 (NQO1), NQO1 (gene 1728)
In words: LTEA_HepaRG_NQO1: Life Technologies and Expression Analysis (LTEA) Assay for NAD(P)H dehydrogenase [quinone] 1 (NQO1) using HepaRG (AID 2283526). In a few lines:
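Differentiated human HepaRG cells in serum-free induction medium, dosed in duplicate for 48 h at 8 half-log concentrations up to 100 uM in 0.5% DMSO. NQO1 mRNA by qRT-PCR normalized to ACTB, GAPDH, POLR2A; bidirectional fit versus DMSO baseline.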

Read-out in test [8]: succinate dehydrogenase complex iron sulfur subunit B (SDHB), SDHB (gene 6390)
Kind of test: LTEA_HepaRG_SDHB: Life Technologies and Expression Analysis (LTEA) Assay for succinate dehydrogenase complex iron sulfur subunit B (SDHB) using HepaRG (AID 2283528). The essentials: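 A human HepaRG culture in serum-free induction medium received test chemicals for 48 h over an eight-point range capped at 100 uM. SDHB expression change was quantified by qRT-PCR.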

Read-out in test [9]: Signal transducer and activator of transcription 3 (Homo sapiens) (UniProt P40763)
Kind of test: LTEA_HepaRG_STAT3: Life Technologies and Expression Analysis (LTEA) Assay for Signal transducer and activator of transcription (STAT3) using HepaRG (AID 2283529). The essentials: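 Read-out is STAT3 mRNA level by qRT-PCR, normalized to three housekeeping genes, in human HepaRG liver cells treated for 48 h. Concentrations ran from 100 uM downward in half-log steps; curves were fitted for gain or loss relative to 0.5% DMSO.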

Read-out in test [10]: solute carrier (SLCO1B1), SLCO1B1 (gene 10599)
Kind of test: LTEA_HepaRG_SLCO1B1: Life Technologies and Expression Analysis (LTEA) Assay for solute carrier (SLCO1B1) using HepaRG (AID 2283530). The essentials: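 Human HepaRG cultures treated for 48 h with an eight-concentration half-log series topping at 100 uM; SLCO1B1 measured by qRT-PCR and fitted bidirectionally relative to DMSO.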

Read-out in test [11]: sulfotransferase 2A1 (SULT2A1), SULT2A1 (gene 6822)
In words: LTEA_HepaRG_SULT2A1: Life Technologies and Expression Analysis (LTEA) Assay for sulfotransferase 2A1 (SULT2A1) using HepaRG (AID 2283531). In a few lines:
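Gene-expression endpoint in a human liver cell line: SULT2A1 mRNA change after 48 h chemical treatment, curves fitted in both directions relative to 0.5% DMSO vehicle. Concentrations spanned eight half-log steps from 100 uM.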

Read-out in test [12]: Transforming Growth Factor (TGFA), TGFA (gene 7039)
In words: LTEA_HepaRG_TGFA: Life Technologies and Expression Analysis (LTEA) Assay for Transforming Growth Factor (TGFA) using HepaRG (AID 2283532). The essentials:
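HepaRG (human liver line), 48 h exposure, 8 conc. half-log down from 100 uM, 0.5% DMSO vehicle, duplicates; serum-free induction medium. TGFA mRNA by TaqMan qRT-PCR, ACTB/GAPDH/POLR2A normalization; gain/loss fit vs DMSO.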

Read-out in test [13]: Transforming Growth Factor (TGFB1), TGFB1 (gene 7040)
Kind of test: LTEA_HepaRG_TGFB1: Life Technologies and Expression Analysis (LTEA) Assay for Transforming Growth Factor (TGFB1) Transporter using HepaRG (AID 2283533). The essentials: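 Eight-point concentration-response (max 100 uM, half-log) in HepaRG under serum-free induction conditions, 48 h. TGFB1 mRNA by qRT-PCR, housekeeping-normalized.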

Read-out in test [14]: TIMP1, TIMP1 (gene 7076)
Kind of test: LTEA_HepaRG_TIMP1: Life Technologies and Expression Analysis (LTEA) Assay for TIMP1 using HepaRG (AID 2283534).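 Further: TaqMan qRT-PCR signal normalized to ACTB GAPDH and POLR2A housekeeping genes.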 The essentials: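 TIMP1 induction or repression in HepaRG cells after 48 h chemical exposure (eight concentrations, highest 100 uM), assessed by normalized qRT-PCR with bidirectional fitting to DMSO controls.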

Read-out in test [15]: Tumor necrosis factor receptor 1 (TNFRSF1A), TNFRSF1A (gene 7132)
Kind of test: LTEA_HepaRG_TNFRSF1A: Life Technologies and Expression Analysis (LTEA) Assay for Tumor necrosis factor receptor 1 (TNFRSF1A) using HepaRG (AID 2283535). In a few lines:
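Assay uses 48 h chemical treatment of differentiated HepaRG monolayers, tested in duplicate at eight concentrations from 100 uM downward in 0.5% DMSO. mRNA is normalized to ACTB, GAPDH and POLR2A, with induction or suppression fitted relative to vehicle.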

Read-out in test [16]: Thyroid Hormone Responsive (THRSP), THRSP (gene 7069)
Kind of test: LTEA_HepaRG_THRSP: Life Technologies and Expression Analysis (LTEA) Assay for Thyroid Hormone Responsive (THRSP) using HepaRG (AID 2283536). The essentials:
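mRNA induction or loss relative to 0.5% DMSO vehicle was fitted bidirectionally across an eight-point curve whose highest exposure was 100 uM. Human HepaRG liver cells received chemicals in duplicate over 48 h before RNA extraction.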

Read-out in test [17]: UDP glucuronosyltransferase (UGT1A1), UGT1A1 (gene 54658)
Kind of test: LTEA_HepaRG_UGT1A1: Life Technologies and Expression Analysis (LTEA) Assay for UDP glucuronosyltransferase (UGT1A1) using HepaRG (AID 2283538). The essentials:
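HepaRG cells, 0.5% DMSO vehicle, 48 h exposure in serum-free induction medium to 8-point half-log series topping at 100 uM, in duplicate. UGT1A1 mRNA by Fluidigm qRT-PCR, normalized to ACTB/GAPDH/POLR2A; bidirectional fit versus DMSO.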

Read-out in test [18]: Nuclear factor erythroid 2-related factor 2 (Homo sapiens) (UniProt Q16236)
Kind of test: LTEA_HepaRG_NFE2L2: Life Technologies and Expression Analysis (LTEA) Assay for Nuclear factor erythroid 2-related factor 2 (NFE2L2) Transcription Factor using HepaRG (AID 2283527).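 On outcome: TaqMan qRT-PCR transcript level normalised to ACTB GAPDH and POLR2A housekeeping genes.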 In a few lines: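 Transcript level of NFE2L2 is the read-out, measured by microfluidic TaqMan qRT-PCR and normalized to three housekeeping genes. Human HepaRG cultures received test chemical for 48 h at up to 100 uM in half-log steps. Gain or loss of signal is fitted relative to 0.5% DMSO.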

Read-out in test [19]: Cellular tumor antigen p53 (Homo sapiens) (UniProt P04637)
Kind of test: LTEA_HepaRG_TP53: Life Technologies and Expression Analysis (LTEA) Assay for Tumor Protein P53 (TP53) using HepaRG (AID 2283537). The essentials: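 Gain or loss of TP53 mRNA signal is scored relative to 0.5% DMSO after 48 h chemical treatment of HepaRG liver cells, tested in duplicate at eight half-log concentrations up to 100 uM.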

Active and inactive are the calls of the source. How the source made its calls: active means hit-call score of the fitted dose curve at least 0.9, where 1 is the maximum; inactive means score below 0.9.

The AC50 is the concentration at which the activity in the assay is half-maximal.

Sequence of Signal transducer and activator of transcription 3 (Homo sapiens) (P40763 whole entry, looked up): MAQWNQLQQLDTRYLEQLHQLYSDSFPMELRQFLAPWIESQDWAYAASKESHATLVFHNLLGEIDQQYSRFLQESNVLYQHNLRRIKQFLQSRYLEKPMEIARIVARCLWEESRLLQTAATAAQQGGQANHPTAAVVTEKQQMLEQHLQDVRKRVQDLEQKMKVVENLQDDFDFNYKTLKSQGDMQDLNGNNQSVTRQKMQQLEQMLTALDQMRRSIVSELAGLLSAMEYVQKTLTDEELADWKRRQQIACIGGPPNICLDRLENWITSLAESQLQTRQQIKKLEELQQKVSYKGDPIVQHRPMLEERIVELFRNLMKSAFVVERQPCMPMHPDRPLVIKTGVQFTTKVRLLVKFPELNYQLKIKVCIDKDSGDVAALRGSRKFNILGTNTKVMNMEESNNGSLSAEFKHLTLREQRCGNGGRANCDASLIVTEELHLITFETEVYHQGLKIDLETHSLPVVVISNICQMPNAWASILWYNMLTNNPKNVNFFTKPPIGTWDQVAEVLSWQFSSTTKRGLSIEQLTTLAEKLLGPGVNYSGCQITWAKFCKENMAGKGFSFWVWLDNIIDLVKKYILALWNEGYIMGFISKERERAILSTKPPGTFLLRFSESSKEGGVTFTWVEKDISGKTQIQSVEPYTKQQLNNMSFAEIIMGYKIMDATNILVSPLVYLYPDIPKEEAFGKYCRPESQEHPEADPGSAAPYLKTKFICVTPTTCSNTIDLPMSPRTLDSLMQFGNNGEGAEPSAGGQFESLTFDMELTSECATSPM
Sequence of Nuclear factor NF-kappa-B p105 subunit (Homo sapiens) (P19838 whole entry, looked up): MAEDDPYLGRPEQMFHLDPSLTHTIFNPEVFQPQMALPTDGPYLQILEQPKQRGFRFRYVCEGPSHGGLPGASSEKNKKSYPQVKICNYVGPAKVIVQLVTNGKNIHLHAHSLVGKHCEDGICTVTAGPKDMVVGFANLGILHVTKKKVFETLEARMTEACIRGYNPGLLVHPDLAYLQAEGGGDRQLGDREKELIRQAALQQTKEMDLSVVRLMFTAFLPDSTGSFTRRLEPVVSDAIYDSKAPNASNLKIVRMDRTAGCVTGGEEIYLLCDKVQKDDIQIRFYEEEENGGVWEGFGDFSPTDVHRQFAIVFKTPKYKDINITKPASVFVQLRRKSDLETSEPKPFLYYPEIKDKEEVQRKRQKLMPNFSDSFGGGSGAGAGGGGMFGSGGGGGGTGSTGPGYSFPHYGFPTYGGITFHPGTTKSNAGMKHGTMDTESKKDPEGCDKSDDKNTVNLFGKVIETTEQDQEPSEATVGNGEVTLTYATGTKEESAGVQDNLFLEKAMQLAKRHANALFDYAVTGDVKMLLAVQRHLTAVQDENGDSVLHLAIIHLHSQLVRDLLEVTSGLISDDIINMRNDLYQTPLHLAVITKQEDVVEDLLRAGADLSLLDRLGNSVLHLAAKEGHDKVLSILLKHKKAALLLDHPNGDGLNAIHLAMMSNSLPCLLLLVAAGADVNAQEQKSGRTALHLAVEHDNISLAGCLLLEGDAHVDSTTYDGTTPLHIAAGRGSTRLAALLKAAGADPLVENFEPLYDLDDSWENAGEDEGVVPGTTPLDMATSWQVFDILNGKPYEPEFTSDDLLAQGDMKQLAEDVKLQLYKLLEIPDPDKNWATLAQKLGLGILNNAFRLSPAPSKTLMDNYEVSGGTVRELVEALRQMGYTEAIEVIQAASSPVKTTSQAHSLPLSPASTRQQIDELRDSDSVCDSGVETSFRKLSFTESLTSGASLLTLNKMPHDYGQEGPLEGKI
Sequence of Cellular tumor antigen p53 (Homo sapiens) (P04637 whole entry, looked up): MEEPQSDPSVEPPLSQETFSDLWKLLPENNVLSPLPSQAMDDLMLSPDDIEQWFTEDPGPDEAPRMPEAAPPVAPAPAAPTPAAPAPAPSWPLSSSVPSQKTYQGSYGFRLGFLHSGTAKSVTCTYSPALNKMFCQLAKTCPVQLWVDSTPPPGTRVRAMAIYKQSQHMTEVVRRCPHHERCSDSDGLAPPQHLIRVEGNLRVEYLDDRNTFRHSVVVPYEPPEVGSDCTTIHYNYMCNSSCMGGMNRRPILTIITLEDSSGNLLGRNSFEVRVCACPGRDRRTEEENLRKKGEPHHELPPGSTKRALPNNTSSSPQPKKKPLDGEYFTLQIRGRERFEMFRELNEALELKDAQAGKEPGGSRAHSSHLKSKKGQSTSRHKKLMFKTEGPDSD
Sequence of Nuclear factor erythroid 2-related factor 2 (Homo sapiens) (Q16236 whole entry, looked up): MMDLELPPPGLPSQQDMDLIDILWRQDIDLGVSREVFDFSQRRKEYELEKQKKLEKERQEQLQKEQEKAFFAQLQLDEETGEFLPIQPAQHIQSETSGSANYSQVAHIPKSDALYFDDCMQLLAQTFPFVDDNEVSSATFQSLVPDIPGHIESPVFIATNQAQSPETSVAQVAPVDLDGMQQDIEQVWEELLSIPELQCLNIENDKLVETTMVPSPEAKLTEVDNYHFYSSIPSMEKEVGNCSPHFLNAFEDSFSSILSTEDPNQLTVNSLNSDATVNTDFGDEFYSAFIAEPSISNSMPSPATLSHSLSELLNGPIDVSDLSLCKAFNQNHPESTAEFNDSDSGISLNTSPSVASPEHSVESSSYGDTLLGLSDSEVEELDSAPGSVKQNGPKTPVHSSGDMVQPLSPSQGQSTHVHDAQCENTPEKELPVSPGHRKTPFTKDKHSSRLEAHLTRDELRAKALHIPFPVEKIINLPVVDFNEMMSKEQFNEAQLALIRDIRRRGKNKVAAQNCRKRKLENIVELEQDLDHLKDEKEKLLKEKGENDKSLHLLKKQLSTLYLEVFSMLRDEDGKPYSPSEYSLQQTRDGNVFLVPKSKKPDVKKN

For the compound `CCCCOCCOCCOCc1cc2c(cc1CCC)OCO2`, the compound was called inactive in test [1], in test [2], in test [3], in test [4], in [5] and in test [7]. For the same compound, the call in test [8], in test [9], in test [12], in test [13], in test [14] and in test [15] was inactive. In addition, the half-maximal activity concentration (AC50) in [6] is 17.8 µM (active); in test [10], 8.47 µM (active); in test [11], 6.8 µM (active); in [16], 10.7 µM (active); in test [17] it was 3.72 µM (active).
As to `CCOC(=O)NCCOc1ccc(Oc2ccccc2)cc1`, the AC50 in test [1] is 50 µM (active); in test [2], 29 µM (active); in [10], 93.4 µM (active); in [11] it was 82.7 µM (active); in test [12], 78.6 µM (active); in test [16], 75.8 µM (active). The AC50 in test [19] was 82.8 µM (active). For the same compound, the call in [3], in test [4], in test [5], in test [6], in [7] and in [18] was inactive. The result in test [8], in test [9], in test [13], in test [14], in test [15] and in [17] was inactive.
`c1ccc2[nH]c(-c3cscn3)nc2c1`: the AC50 is 26.6 µM (active) in [2], 15.8 µM (active) in [6], 50 µM (active) in test [18] and 25.8 µM (active) in [17]. For the same compound, the outcome in [3], in test [4], in test [5], in [7], in test [8] and in [9] was inactive. Besides, the result in test [10], in [11], in test [12], in [14], in test [15] and in [16] was inactive.
Consider `C[C@]12C[C@H](O)[C@H]3[C@@H](CCC4=CC(=O)CC[C@@]43C)[C@@H]1CC[C@@H]2C(=O)CO`, for which the outcome in [2], in test [3], in test [4], in [5], in [6] and in test [7] was inactive. Further, the compound was classed as inactive in test [8], in test [9], in test [12], in test [13], in test [14] and in test [15]. Besides, the result in test [19] was inactive. The concentration at half-maximal activity (AC50) in [10] was 50 µM (active); in test [11] it was 66.4 µM (active); in test [16], 50 µM (active); in test [17] it was 50 µM (active).
